This assay is described as follows: NPY-Y2 potentiators or agonists, counter-screen for NPY-Y1 potentiator project, cell-based, fluorescence (AID 1649). The settings on record: HEK293-CNG cells, membrane-potential fluorescence (FLIPR), 1536-well; at 3.6 µM; hits give high values.

The structures appear in SMILES notation. Some of the results follow. Values without a mark were called inactive. Cut-off read from the data, not from the text of the source: active = activation above about 33%; inactive = the rest.

With `CSC1=NP(=S)(SC)N(C)c2nc3n(c21)CCC3` (configuration not stated), the activation is 3.63%.

Turning to `Cc1nn(Cc2ccccc2Cl)c(Cl)c1C(=O)OC(C(=O)NC(N)=O)C(C)C` (configuration not stated), the activation is 23.6%.

The values above are taken from PubChem BioAssay AID1649 (The Scripps Research Institute Molecular Screening Center, 2009).
